In PubChem BioAssay (NCATS):
Inconclusive results are not listed. The source made the active and inactive calls. Unless noted, the call rests on the fitted dose curve; in most records, active means well fitted curve in the direction sought with a large enough effect; inconclusive means small, poorly fitted or top-dose-only effect, or another doubt; inactive means no such curve, though single readings can be large; an effect the other way counts as inactive or inconclusive.

Legend:
[1] = Confirmation and Secondary Assay for Modulators of Hemoglobin Beta Chain Splicing at IVS2 705 locus (AID 930);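 further: HeLa cells stably expressing the EGFP-705 splicing reporter; GFP fluorescence per well restored by corrected splicing of the IVS2-705 intron in EGFP; % of control where 0% means no effect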
Summary of the method: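 HeLa cells stably carrying EGFP interrupted by mutant beta-globin intron 2 (IVS2-705) treated 2 days at 37C with compound; 500 nM antisense PNA as control. Correct splicing read as total peak GFP intensity per well by laser-scanning cytometry.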

[2] = qHTS Assay for Lipid Storage Modulators (AID 1519; calls by dose curve); settings: Drosophila S3 cells, BODIPY lipid droplet/cell ratio, laser cytometry, cells loaded with oleic acid; for activity change, negative = inhibition: at 57.5 µM (top of the series)
Summary of the method: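 Cells seeded at 5,000 per well were treated with compounds over a concentration series and loaded with oleic acid (400 uM, as added). Lipid droplet fluorescence (488 nm excitation, 500-530 nm channel) was read by laser-scanning cytometry and normalized to 20 uM Triacsin C.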

[3] = target: Rap guanine nucleotide exchange factor 3 (Homo sapiens) (UniProt O95398); test: Confirmatory qHTS for agonist of cAMP-regulated guanine nucleotide exchange factor 3 (EPAC1) (AID 1645881);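 further: EPAC1 catalysed release of BODIPY-GDP from Rap1B seen as fluorescence loss; 100% = effect of cAMP agonist control; nearly all actives have a fitted effect of over 75% in size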
[4] = target: Rap guanine nucleotide exchange factor 4 (Homo sapiens) (UniProt Q8WZA2); test: Confirmatory qHTS for agonist of cAMP-regulated guanine nucleotide exchange factor 4 (EPAC2) (AID 1645884);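 further: nucleotide exchange releases bodipy-GDP from Rap1 and this lowers its fluorescence; on the % scale 0 is the no-effect control and ±100 the full control effect; nearly all actives have a fitted effect of over 65% in size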
[5] = target: Lysosomal acid glucosylceramidase (Homo sapiens) (UniProt P04062); test: Glucocerebrosidase-p2 (AID 348; in the data active means potency below about 10 µM; further: potency means the concentration at half of the fitted maximal effect); settings: purified GBA, blue fluorogenic substrate, 40 min
Summary of the method: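 Normal human glucocerebrosidase (0.2 nM) with blue fluorogenic substrate (80 uM final) in citrate/phosphate pH 5.9 with 10mM sodium taurocholate, 0.01% tween-20; 40 min RT, NaOH/glycine stop; fluorescence Ex 365/Em 440; AC50 from a titration from 0.6 nM upwards.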

[6] = AP1 Signaling Pathway (AID 357; active means well fitted curve in either direction with a large enough effect, not every such curve was filed as active;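 further: ME-180 reporter cells stimulated with EGF at its EC50 level; on the % scale 0 is the no-effect control and ±100 the full control effect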); settings: ME-180 AP-1-bla reporter, EGF-induced, beta-lactamase ratio, 5 h; at 7.69 µM (top of the series) unless noted
Summary of the method: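 A ratiometric CCF4 readout (405 nm excitation; 460 and 530 nm emission) quantified AP-1-driven beta-lactamase in ME-180 cells after 5 h with compound and EC50 EGF; AC50 values were derived for activators and inhibitors.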

[7] = target: Cytochrome P450 1A2 (Homo sapiens) (UniProt P05177); test: p450-cyp1a2 (AID 410; calls by dose curve; further: potency means the concentration at half of the fitted maximal effect;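 on activity change, negative = inhibition: -100% = full effect of reference inhibitor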)
Summary of the method: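 O-Demethylation of luciferin 6' methyl ether by human CYP1A2 is monitored as luciferase luminescence. Substrate sits at Km (100uM); enzyme is 20nM. Values are scaled to 57 uM furafylline as maximal inhibition.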

[8] = NFAT Signaling Pathway (AID 444; active means well fitted curve in either direction with a large enough effect, not every such curve was filed as active;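 further: carbachol stimulus at about its EC50 of 1 µM final; on the % scale 0 is the no-effect control and ±100 the full control effect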); settings: Jurkat NFAT-bla M1, carbachol, beta-lactamase ratio, 5 h; at 7.69 µM (top of the series) unless noted
Summary of the method: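 Read-out: CCF4 FRET ratio (460 nm/530 nm) after 1 h RT dye loading, used for %activity and AC50 from titration series. Cells: Jurkat NFAT-β-lactamase/M1 line, treated with compound plus 1 uM carbachol for 5 h, 37 °C.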

[9] = Stat Signaling Pathway (AID 446; active means well fitted curve in either direction with a large enough effect, not every such curve was filed as active;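 further: ME-180 cervical cancer cells given 40 pM IL-6 alongside compound; SIE-controlled beta-lactamase reporter measured as 460/530 nm FRET emission ratio; on the % scale 0 is the no-effect control and ±100 the full control effect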); settings: ME-180 (cervical carcinoma) SIE beta-lactamase reporter, IL-6 stimulated, 5 h; at 7.69 µM (top of the series) unless noted
Summary of the method: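 Normalization used AC90 stimulation (300 pM IL-6) and AC90 inhibition (125 nM pan-JAK inhibitor at 40 pM IL-6). The underlying signal is SIE-driven beta-lactamase in ME-180 cells after 5 h IL-6 exposure with compound.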

[10] = target: Glucocorticoid receptor (Homo sapiens) (UniProt P04150); test: GR-GFP Redistribution (AID 450;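 active means compounds whose dose series gives a full or clear partial fitted curve of increased nuclear translocation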; further: potency means the concentration at half of the fitted maximal effect); settings: U2OS GR-GFP nuclear translocation, laser cytometry, 2 h
[11] = target: Glucocorticoid receptor (Homo sapiens) (UniProt P04150); test: GR-EFC Redistribution (AID 451; calls by dose curve; further: potency means the concentration at half of the fitted maximal effect); settings: CHO-K1 GR-EFC translocation, beta-gal luminescence, 2 h
Summary of the method: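 Translocation of GR-ED fusion to nuclear EA restores b-gal, read by luminescence after 1 h room-temperature detection. Engineered CHO-K1 biosensor cells, 1,000/well, exposed 2 h at 37 C to titrations up to 46 uM final.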

[12] = target: Mitogen-activated protein kinase 10 (Mus musculus) (UniProt Q61831); test: JNK3 AlphaScreen Assay (AID 530; active means well fitted curve in either direction with a large enough effect, not every such curve was filed as active;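 further: kinase came from lysate of stimulated human HepG2 cells; signal reports phosphorylation of biotinylated GST-cJun 1-79 at Ser73 with 10 µM ATP; on the % scale 0 is the no-effect control and ±100 the full control effect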)
Summary of the method: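 qHTS titrations with 15 min compound pre-incubation before adding ATP (10 uM final). Read-out: AlphaScreen of Ser73-phosphorylated biotin-GST-cJun using HepG2 lysate JNK3 activated by IL-1β and TNFα.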

[13] = target: 3',5'-cyclic-AMP phosphodiesterase 4B (Homo sapiens) (UniProt Q07343); test: qHTS Assay for Inhibitors of PDE-IV (AID 607; active means well fitted activation curve with a large enough effect in the main read-out, with a control signal flat, not every such curve was filed as active; further: % of control where 0% means no effect)
Summary of the method: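 HEK293 ACTOne cells with CNG channel (1000/well), endogenous PDE4; membrane potential dye, compounds up to 22.9 uM final. Fluorescence Ex 535/Em 590; RO 20-1724 (100 uM final) as reference.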

[14] = target: Dual specificity protein kinase CLK4 (Homo sapiens) (UniProt Q9HAZ1); test: qHTS Assay for Inhibitors of CDC-like Kinase 4 (Kinase-Glo Assay) (AID 1770); further: nearly all actives have a fitted effect of over 65% in size; further: potency means the concentration at half of the fitted maximal effect
Summary of the method: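 Inhibition was judged from remaining ATP, measured by Ultra-Glo luciferase bioluminescence after Clk4 (25 nM) had acted on RS peptide at 1 uM ATP for 4.5 hours, room temperature.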

[15] = target: Dual specificity protein kinase CLK4 (Homo sapiens) (UniProt Q9HAZ1); test: qHTS Assay for Inhibitors of CDC-like Kinase 4 (ADP-Glo Assay) (AID 1771); further: nearly all actives have a fitted effect of over 70% in size; further: potency means the concentration at half of the fitted maximal effect
Summary of the method: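 Compounds are pin-transferred onto substrate mix (100 uM RS peptide, 1 uM ATP), then 25 nM Clk4 is added. After 1 hr at room temperature, ADP-Glo reagent runs 45 min, detection reagent 30 min, then luminescence is read.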

[16] = target: Dual specificity protein kinase CLK4 (Homo sapiens) (UniProt Q9HAZ1); test: qHTS Assay for Inhibitors of CDC-like Kinase 4 (ADP-FP Assay) (AID 1795); further: nearly all actives have a fitted effect of over 60% in size; further: potency means the concentration at half of the fitted maximal effect
Summary of the method: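 Inhibition of ADP formation by 6.25 nM Clk4 is measured using 1 uM ATP and 100 uM RS repeat peptide over one hour. Produced ADP displaces a fluorescent tracer from antibody, lowering polarization.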

[17] = target: Ubiquitin carboxyl-terminal hydrolase 1 (Homo sapiens) (UniProt O94782); test: Inhibitors of USP1/UAF1: Pilot qHTS (AID 504865);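 further: rhodamine fluorescence freed from ubiquitin-rhodamine substrate followed over time; top concentration of the series differs between compounds; on the % scale 0 is the no-effect control and ±100 the full control effect; nearly all actives have a fitted effect of over 35% in size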
Summary of the method: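 Kinetic fluorescence assay: 1nM USP1/UAF1, 15 min compound preincubation, then 150nM Ub-Rho; 480/540 nm.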

[18] = target: Cytochrome P450 3A4 (Homo sapiens) (UniProt P08684); test: qHTS Assay for Activators of Cytochrome P450 3A4 (AID 885); further: nearly all actives have a fitted effect of over 65% in size
Summary of the method: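 Human CYP3A4 dealkylates Luciferin-PPXE to luciferin, which luciferase detection converts to light. Substrate was at its KM (25uM), buffer 200mM KPO4, reaction 60 min at RT.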

[19] = target: Cytochrome P450 3A4 (Homo sapiens) (UniProt P08684); test: qHTS Assay for Inhibitors and Substrates of Cytochrome P450 3A4 (AID 884); further: potency means the concentration at half of the fitted maximal effect; nearly all actives have a fitted effect of over 50% in size
Summary of the method: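 Luminescent readout of luciferin produced by CYP3A4 (20 nM) dealkylation of Luciferin-PPXE, 25 uM (its KM). NADPH-driven reaction ran 60 min at RT after 10 min compound preincubation; data scaled to 57 uM ketoconazole as 100% inhibition.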

[20] = measured here: cell count channel max response
[21] = measured here: lipid channel max response

Ubiquitin carboxyl-terminal hydrolase 1 (Homo sapiens), sequence (O94782 whole entry, looked up): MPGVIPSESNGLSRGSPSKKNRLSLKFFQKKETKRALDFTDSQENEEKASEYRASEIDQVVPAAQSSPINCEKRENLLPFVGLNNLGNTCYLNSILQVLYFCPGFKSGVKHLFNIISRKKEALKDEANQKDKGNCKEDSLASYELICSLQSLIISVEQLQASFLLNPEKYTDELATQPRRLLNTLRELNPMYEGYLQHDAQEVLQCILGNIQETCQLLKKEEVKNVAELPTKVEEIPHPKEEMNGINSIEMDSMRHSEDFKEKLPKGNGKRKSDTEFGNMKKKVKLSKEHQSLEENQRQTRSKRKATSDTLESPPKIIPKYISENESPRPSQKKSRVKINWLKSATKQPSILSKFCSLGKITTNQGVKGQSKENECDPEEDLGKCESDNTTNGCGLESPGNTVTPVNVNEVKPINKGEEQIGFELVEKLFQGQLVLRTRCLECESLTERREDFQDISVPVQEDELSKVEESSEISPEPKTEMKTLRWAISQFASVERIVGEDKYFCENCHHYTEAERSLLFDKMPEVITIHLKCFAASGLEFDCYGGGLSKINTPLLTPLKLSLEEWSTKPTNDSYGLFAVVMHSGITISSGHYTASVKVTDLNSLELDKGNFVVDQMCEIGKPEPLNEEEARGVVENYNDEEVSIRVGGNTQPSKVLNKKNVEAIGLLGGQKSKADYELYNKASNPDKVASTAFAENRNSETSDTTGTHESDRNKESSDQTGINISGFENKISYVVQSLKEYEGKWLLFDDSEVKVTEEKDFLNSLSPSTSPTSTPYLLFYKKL
Glucocorticoid receptor (Homo sapiens), sequence (P04150 whole entry, looked up, the tested form may be a part): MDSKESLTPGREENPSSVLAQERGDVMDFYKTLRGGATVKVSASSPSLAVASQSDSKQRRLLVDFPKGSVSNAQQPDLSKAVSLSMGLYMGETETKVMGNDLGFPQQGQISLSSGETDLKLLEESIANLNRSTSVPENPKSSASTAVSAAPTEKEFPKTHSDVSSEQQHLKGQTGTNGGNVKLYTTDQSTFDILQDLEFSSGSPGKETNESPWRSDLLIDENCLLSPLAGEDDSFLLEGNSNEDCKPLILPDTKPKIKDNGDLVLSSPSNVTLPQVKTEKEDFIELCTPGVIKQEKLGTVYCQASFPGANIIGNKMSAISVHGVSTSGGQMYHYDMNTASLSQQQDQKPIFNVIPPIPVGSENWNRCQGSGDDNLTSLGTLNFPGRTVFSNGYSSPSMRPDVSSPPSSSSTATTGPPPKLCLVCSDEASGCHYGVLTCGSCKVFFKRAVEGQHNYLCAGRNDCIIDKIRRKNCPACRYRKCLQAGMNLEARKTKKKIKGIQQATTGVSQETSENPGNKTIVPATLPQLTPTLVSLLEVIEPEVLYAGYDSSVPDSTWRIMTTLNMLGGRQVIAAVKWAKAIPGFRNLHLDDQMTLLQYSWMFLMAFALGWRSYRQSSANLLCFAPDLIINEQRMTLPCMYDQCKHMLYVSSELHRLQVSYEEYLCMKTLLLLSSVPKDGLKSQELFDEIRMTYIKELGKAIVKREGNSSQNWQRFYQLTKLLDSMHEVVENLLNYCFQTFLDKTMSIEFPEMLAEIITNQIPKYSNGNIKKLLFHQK
3',5'-cyclic-AMP phosphodiesterase 4B (Homo sapiens), sequence (Q07343 whole entry, looked up): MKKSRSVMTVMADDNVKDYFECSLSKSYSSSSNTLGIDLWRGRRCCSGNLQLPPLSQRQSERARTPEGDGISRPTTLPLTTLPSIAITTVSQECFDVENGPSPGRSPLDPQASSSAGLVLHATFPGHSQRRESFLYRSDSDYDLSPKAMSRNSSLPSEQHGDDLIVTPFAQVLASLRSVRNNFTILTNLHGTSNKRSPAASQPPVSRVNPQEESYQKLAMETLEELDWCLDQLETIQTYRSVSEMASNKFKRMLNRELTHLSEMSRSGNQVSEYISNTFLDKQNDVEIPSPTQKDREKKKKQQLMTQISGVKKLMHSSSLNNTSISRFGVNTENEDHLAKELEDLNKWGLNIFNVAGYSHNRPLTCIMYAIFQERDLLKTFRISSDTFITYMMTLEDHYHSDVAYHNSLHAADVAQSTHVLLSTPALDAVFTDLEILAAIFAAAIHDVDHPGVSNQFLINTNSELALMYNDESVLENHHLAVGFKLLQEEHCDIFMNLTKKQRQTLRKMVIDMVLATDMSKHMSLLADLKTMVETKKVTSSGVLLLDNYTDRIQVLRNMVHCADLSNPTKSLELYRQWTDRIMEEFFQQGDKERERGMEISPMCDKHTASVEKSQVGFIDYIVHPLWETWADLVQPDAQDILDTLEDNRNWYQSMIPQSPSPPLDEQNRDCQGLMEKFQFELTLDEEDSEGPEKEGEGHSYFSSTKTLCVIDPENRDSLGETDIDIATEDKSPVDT
Cytochrome P450 3A4 (Homo sapiens), sequence (P08684 whole entry, looked up): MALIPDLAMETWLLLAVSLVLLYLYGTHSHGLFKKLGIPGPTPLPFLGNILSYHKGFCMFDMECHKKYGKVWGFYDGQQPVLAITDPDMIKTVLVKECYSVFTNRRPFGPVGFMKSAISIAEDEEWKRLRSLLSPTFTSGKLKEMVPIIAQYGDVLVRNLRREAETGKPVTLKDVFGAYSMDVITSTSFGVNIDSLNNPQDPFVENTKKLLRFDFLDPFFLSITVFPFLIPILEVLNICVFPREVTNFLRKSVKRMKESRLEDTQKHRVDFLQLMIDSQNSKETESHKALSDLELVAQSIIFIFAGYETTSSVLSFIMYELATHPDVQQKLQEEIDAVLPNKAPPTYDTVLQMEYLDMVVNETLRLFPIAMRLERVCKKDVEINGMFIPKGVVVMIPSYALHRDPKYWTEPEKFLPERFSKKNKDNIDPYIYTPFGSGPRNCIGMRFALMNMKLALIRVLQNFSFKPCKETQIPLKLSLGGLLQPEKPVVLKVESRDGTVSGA
Lysosomal acid glucosylceramidase (Homo sapiens), sequence (P04062 whole entry, looked up): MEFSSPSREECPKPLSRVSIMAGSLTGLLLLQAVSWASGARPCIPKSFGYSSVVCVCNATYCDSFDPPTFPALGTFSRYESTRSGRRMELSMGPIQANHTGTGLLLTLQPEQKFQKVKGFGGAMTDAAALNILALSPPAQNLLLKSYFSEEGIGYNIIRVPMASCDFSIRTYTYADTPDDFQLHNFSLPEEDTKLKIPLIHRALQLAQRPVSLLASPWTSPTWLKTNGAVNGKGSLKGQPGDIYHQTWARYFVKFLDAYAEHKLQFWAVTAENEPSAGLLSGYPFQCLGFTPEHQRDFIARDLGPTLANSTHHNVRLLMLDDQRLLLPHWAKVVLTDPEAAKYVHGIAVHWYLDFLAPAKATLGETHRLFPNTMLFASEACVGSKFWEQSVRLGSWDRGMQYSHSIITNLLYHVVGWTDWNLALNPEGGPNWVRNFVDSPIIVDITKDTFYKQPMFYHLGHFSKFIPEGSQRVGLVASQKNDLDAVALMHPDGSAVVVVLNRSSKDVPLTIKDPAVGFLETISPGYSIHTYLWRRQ
Dual specificity protein kinase CLK4 (Homo sapiens), sequence (Q9HAZ1 whole entry, looked up): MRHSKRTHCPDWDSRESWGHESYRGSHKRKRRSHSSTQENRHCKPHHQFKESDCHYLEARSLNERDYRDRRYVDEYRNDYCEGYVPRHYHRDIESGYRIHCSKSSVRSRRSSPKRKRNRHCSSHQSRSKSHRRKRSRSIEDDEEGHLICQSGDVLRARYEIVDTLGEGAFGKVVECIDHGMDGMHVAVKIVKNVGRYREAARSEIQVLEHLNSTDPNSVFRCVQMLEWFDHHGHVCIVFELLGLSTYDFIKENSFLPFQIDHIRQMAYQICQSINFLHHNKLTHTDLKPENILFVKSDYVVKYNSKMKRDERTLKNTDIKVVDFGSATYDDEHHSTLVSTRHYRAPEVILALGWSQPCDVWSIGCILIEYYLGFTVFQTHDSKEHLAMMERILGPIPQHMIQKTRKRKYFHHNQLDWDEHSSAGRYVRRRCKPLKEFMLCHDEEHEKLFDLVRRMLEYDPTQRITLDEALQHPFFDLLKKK
Cytochrome P450 1A2 (Homo sapiens), sequence (P05177 whole entry, looked up): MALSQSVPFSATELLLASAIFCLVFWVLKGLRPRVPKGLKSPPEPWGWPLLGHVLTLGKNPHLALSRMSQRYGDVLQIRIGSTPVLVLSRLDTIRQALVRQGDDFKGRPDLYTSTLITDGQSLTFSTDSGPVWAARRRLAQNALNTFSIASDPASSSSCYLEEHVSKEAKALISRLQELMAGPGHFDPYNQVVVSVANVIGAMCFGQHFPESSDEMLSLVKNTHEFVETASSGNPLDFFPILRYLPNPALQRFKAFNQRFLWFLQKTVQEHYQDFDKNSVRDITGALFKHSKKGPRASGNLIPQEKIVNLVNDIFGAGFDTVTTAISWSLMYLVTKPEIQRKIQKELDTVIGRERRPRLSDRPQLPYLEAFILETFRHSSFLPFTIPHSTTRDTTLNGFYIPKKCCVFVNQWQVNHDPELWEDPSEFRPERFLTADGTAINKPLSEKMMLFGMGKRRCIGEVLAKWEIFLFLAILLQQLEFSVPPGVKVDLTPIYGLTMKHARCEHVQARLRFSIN

Cc1cccc2c3c(ccc12)C1=C(C(=O)C3=O)C(C)CO1 (stereo unspecified)
9.52%: max response [2, 20]
inactive: outcome [1] | activity change, negative = inhibition [2] 8.95% | Potency [3] | Potency [4]
20.4%: max response [2, 21]

Clc1ccccc1-c1nc(NC2CCNCC2)c2ccccc2n1
active: Potency [7] 20 µM | Potency [14] 10 µM | Potency [15] 12.6 µM | Potency [16] 12.6 µM
inactive: Potency [5] > 11.4 µM | activity change, negative = inhibition [6] -8.89% | activity change, negative = inhibition [8] 7.15% | activity, negative = inhibition [9] 3.31% | Potency [10] > 46 µM | Potency [11] > 46 µM | Potency [12] | Potency [13] | activity change, negative = inhibition [2] 1.68% | Potency [17]
15.1%: max response [2, 20]
17.6%: max response [2, 21]

CN(C)CCCO[C@H]1C([C@H](O)CO)O[C@@H]2OC(C)(C)O[C@@H]21 (stereo partly specified)
19.8%: max response [2, 20]
24%: max response [2, 21]
inactive: activity change, negative = inhibition [2] 1.15%

COCCn1c(=O)c(-c2ccc(Cl)cc2)nc2cnc(N3CCNCC3)nc21
21.3%: max response [2, 21]
inactive: Potency [5] > 11.4 µM | Potency [10] > 9.22 µM | Potency [11] > 46 µM | Potency [12] | Potency [13] | activity change, negative = inhibition [2] 5.4% | Potency [14] | Potency [15] | Potency [16] | Potency [17]
20.2%: max response [2, 20]

N#CCCn1c(=O)c(-c2ccc(F)cc2)nc2cnc(OCc3ccccc3)nc21
active: Potency [7] 1.58 µM
-3.12%: max response [2, 21]
0.762%: max response [2, 20]
inactive: Potency [5] > 11.4 µM | activity change, negative = inhibition [8] -4.49% | activity, negative = inhibition [9] -20.1% | Potency [10] > 9.22 µM | Potency [11] > 46 µM | Potency [12] | Potency [13] | Potency [18] | activity change, negative = inhibition [2] -1.54% | Potency [14] | Potency [15] | Potency [16] | Potency [17]

COc1ccc(-c2nc3cnc(OC)nc3n(C[C@H]3CCCO3)c2=O)cc1
1.25%: max response [2, 21]
2.19%: max response [2, 20]
inactive: Potency [5] > 11.4 µM | activity change, negative = inhibition [6] -17.7% | activity change, negative = inhibition [8] 11.8% | activity, negative = inhibition [9] -12.4% | Potency [10] > 9.22 µM | Potency [11] > 46 µM | Potency [12] | activity change, negative = inhibition [2] 0.324% | Potency [14] | Potency [15] | Potency [16] | Potency [17]

COc1ccc(-n2c(=O)c(CCc3ccccc3)nc3cnc(N4CCN(C)CC4)nc32)cc1
12.7%: max response [2, 20]
inactive: Potency [5] > 11.4 µM | activity change, negative = inhibition [6] -22.3% | Potency [7] | activity change, negative = inhibition [8] -24% | activity, negative = inhibition [9] -10.4% | Potency [10] > 9.22 µM | Potency [11] > 46 µM | Potency [12] | Potency [18] | activity change, negative = inhibition [2] 2.13% | Potency [14] | Potency [15] | Potency [16] | Potency [17]
12.5%: max response [2, 21]

O=c1cnc2cnc(N3CCNCC3)nc2n1C1CC1
inactive: Potency [5] > 11.4 µM | activity change, negative = inhibition [6] -8.15% | activity change, negative = inhibition [8] -1.86% | activity, negative = inhibition [9] -7.26% | Potency [11] > 46 µM | Potency [12] | Potency [13] | activity change, negative = inhibition [2] 0.852% | Potency [14] | Potency [15] | Potency [16] | Potency [17]
7.84%: max response [2, 21]
9.12%: max response [2, 20]

COc1ccc(Oc2ncc3nc(-c4ccc(Cl)cc4)c(=O)n(C4CC4)c3n2)cc1
-1.25%: max response [2, 20]
inactive: Potency [5] > 11.4 µM | activity change, negative = inhibition [6] -19.7% | activity change, negative = inhibition [8] 2.73% | activity, negative = inhibition [9] -1.97% | Potency [10] > 9.22 µM | Potency [11] > 46 µM | Potency [12] | activity change, negative = inhibition [2] 4.67% | Potency [14] | Potency [15] | Potency [16] | Potency [17]
5.63%: max response [2, 21]

CC(=O)NCCNc1ncnc2ccc(-c3ccccc3C)cc12
active: Potency [14] 15.8 µM | Potency [15] 12.6 µM | Potency [16] 12.6 µM
inactive: Potency [5] > 11.4 µM | activity change, negative = inhibition [6] 28% | activity change, negative = inhibition [8] -4.6% | Potency [10] > 46 µM | Potency [11] > 46 µM | Potency [12] | Potency [18] | activity change, negative = inhibition [2] 3.95% | Potency [17]
28.7%: max response [2, 20]
28.3%: max response [2, 21]

CN1CCN(c2ncc3nc(-c4ccccc4)c(=O)n(C4CC4)c3n2)CC1
24.3%: max response [2, 20]
inactive: Potency [5] > 11.4 µM | activity change, negative = inhibition [8] 30% | Potency [10] > 9.22 µM | Potency [11] > 46 µM | Potency [12] | Potency [13] | activity change, negative = inhibition [2] 4.04% | Potency [14] | Potency [15] | Potency [16] | Potency [17]
27.3%: max response [2, 21]

CN1CCN(c2ncncc2-c2ccccc2Cl)CC1
8.31%: max response [2, 20]
inactive: Potency [5] > 11.4 µM | activity change, negative = inhibition [6] -12.3% | activity, negative = inhibition [9] -1.1% | Potency [10] > 46 µM | Potency [11] > 46 µM | Potency [12] | Potency [13] | Potency [18] | activity change, negative = inhibition [2] -1.74% | Potency [14] | Potency [15] | Potency [16] | Potency [17]
active: Potency [7] 2.51 µM | Potency [19] 1.58 µM
3.53%: max response [2, 21]

CN1CCN(c2ncncc2-c2ccoc2)CC1
inactive: Potency [5] > 11.4 µM | activity change, negative = inhibition [6] -0.0355% | activity change, negative = inhibition [8] -13% | activity, negative = inhibition [9] -4.34% | Potency [10] > 46 µM | Potency [11] > 46 µM | Potency [12] | Potency [13] | Potency [18] | activity change, negative = inhibition [2] 5.79% | Potency [14] | Potency [15] | Potency [16] | Potency [17]
30.3%: max response [2, 21]
23.7%: max response [2, 20]
